Laboratory results taken from the supplement of paper PMC6555819.

Each sequence was assayed on PPARg:RXRa 270nM:90nM, anti-RXR (NR concentration 270 nM, RXRa partner concentration 90 nM) (assay: PBM binding z-score (relative to random genomic background probes); higher = stronger binding; sequences stand for … in GC…GCGATTGACAGCGTAGAATGAAGG).
Method in brief: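 Binding z-scores were set against random background probes. The data came from custom Agilent 4×180K protein-binding microarrays carrying double-stranded probes with 34-nt variable regions, incubated 1 h with ligand-free nuclear receptor dimers. Partner-specific antibodies detected binding, and scanned fluorescence was regression-normalized.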

Sequence | PBM binding z-score
CCTACTGGGCAAAAGGTCATTGATTCCAATGCTC | 9.29
CAGCCTAGATCAGGGCCAGTATAGGAGGAACGTT | -0.997
ACTAGTTGGTCAGCTGAGGTCACACAGAATTCGG | 2.46
GCAGACAGGTTAAACGCAGGTAACTCAGGGTGGC | 0.222
TCATATGGGTAATACAGGTGAAAGTCGGCATCTA | 2.13
GCAGACAGGTAAAACGCAGGTAACTCAGGGTGGC | -0.433
CGTCAAAGTTCAATGTAACGTAACAGAAAGCAGC | 4.35
GGTACGAGGGCAAGTTGATAGCAGAGTTTGATGG | 0.456
TAGCCCAGGTCATTCAGGGGCCAGTATAGAAAGC | 2.46
AGAATGCGGTTATTAAGATCAGGGAATTGCGGTC | -0.202
GCTTACGAGTCAAAGGTTATAGCATGAATAGAAT | 6.18
GCAGACAGGTGAGACGCAGGTAACTCAGGGTGGC | -0.0915
CCTACTGGGCTAAAAAGGTCATTGATGCCGATAA | 3.6
CAGCCTAGGTCAGGGCCAGTCTAGGAGGAACGTT | 0.9
CCGACTGAGGCAAAGGTTACCATACTCAGTACGA | 6.76
GATACAGGGTCAAAGCCAGAGTACGCGTATTGAT | 5.39
ATACCAAGGTGATCGTGAGGTCGGTGATACTAAC | -0.213
CCGCCTGGGGCAAGGTTACCATAACGCACAGCCA | 0.637
CCAGACAGGTGAGAAGGTAACTGAGCCTCGATTA | 0.61
CGAACTAGGACATTGACAGGACAGTGAATAGTAA | 0.247

Sequence | PBM binding z-score
CAGACTAGGTCACAGAGGTCAAAGTCCGTGCGTA | 7.43
GCGACTGGGGCATCAGTAGGTTACCATAACTTAA | 1.5
CCTGCTAGGTCAAGGTCAGCTAATCTACAGTATG | 4.63
CCGACTGGGGCAGAGAGGTTACCATACCATCCGG | 1.6
TCTTGTAGATCAACAGGTGGTTAAGAAAGATCGA | 1.22
CCTATTGGGCCAAAGGTCATTGATTCCAATGCTC | 9.98
CCTGCTAGGTCATGGTCAGCTCATCTACAGTATG | 2.85
TCAAGCAGGCCAGAGGGTCACTCAAGAGGTACGG | 2.69
ACAGACAGGTGATCAAGGTAACTCAGGCTATCAT | -0.0434
CCCGAAAGGTCGGTTGAGGTGAGTATACGGATAA | 1.12
TATACAGGGTCAATGGCCAGAGTACGAATGTCGA | 4.94
CCTACTGGGCTAAAGGTCATTGATTCCAATGCTC | 9.38
CCTGCTAGGTCCTGGTCAGCTAATCTACAGTATG | -0.442
TCTGCTAGGTCAGTAGGTCAGCTAACGAGCTGCC | 5
TCTTGTAGATCAGCAGATTAAGAAAGCTGGCCAA | 0.95
GCTTACGGATCAAAGGTTATAGCATGAATAGAAT | 6.43
ACTCGGAGGACAAAGGGCAGAGCTACGCCAGTGA | 4.39
GGAACGAGAGCATTCGAGTTGATAGCATGGCGAT | -0.536
GCTTGTAGATCATGGTTAAGAAAGACTAAGCTAA | 0.171
CGAACTCGGTCAAGGACAGTGAATCTCCGCACGC | 0.618
